Data published in PubChem BioAssay.
A number with no mark means an inactive call. A call without a number means that no potency is given here. For some assays here: Potency and affinity values are given separately. Activity calls are given as the source filed them. Unless noted, no rule for the calls is given here.

Columns and labels:
[1] = antimalarial activity against Dd2 strain (AID 2302;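 active = growth inhibition above 50% at the single 2 µM test dose, taken to imply half-maximal potency below 2 µM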); conditions: P. falciparum Dd2 in RBCs, LDH growth readout, 72 h; at 2 µM; active compounds read high
[2] = HepG2 cytotoxicity, primary screen, cytotoxicity control for P. falciparum antimalarial project, cell-based, ATP luminescence (AID 2303;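 active = inhibition above 50%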); conditions: HepG2 viability, 24-48 h, at 10 µM, active compounds read high
[3] = biological target: L-lactate dehydrogenase (Plasmodium falciparum (isolate CDC / Honduras)) (UniProt Q27743); assay: PfLDH activity inhibition – cell lysate, 3D7 strain, counter-screen for P. falciparum growth inhibition project (AID 2304); conditions: P. falciparum 3D7 crude extract, LDH APAD/NBT absorbance; at 2 µM; active compounds read high
Sequence of L-lactate dehydrogenase (Plasmodium falciparum (isolate CDC / Honduras)) (Q27743 whole entry, looked up): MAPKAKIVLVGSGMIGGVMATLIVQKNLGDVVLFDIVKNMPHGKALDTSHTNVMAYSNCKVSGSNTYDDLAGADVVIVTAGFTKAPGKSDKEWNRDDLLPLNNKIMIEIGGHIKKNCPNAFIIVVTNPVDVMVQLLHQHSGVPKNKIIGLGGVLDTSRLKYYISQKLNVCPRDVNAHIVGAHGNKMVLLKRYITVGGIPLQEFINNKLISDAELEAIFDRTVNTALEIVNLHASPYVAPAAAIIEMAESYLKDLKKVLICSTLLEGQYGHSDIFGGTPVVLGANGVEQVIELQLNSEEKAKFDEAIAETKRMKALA

[4] = inhibition of 3D7 malaria parasite growth – strain 3D7 (AID 2306); conditions: P. falciparum 3D7 erythrocytic growth, LDH absorbance, 72 h; at 2 µM; active compounds read high
[5] = biological target: Calcium-dependent protein kinase 1 (Plasmodium falciparum (isolate 3D7)) (UniProt P62344); assay: PfCDPK1 kinase inhibitors, biochemical, TCAMS library (AID 1159585; cut-off not given, nearly all actives have IC50 up to about 0.98 µM;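 also: inhibitors leave more ATP so luminescence rises with inhibition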); conditions: recombinant PfCDPK1, Kinase-Glo ATP depletion luminescence
Sequence of Calcium-dependent protein kinase 1 (Plasmodium falciparum (isolate 3D7)) (P62344 whole entry, looked up): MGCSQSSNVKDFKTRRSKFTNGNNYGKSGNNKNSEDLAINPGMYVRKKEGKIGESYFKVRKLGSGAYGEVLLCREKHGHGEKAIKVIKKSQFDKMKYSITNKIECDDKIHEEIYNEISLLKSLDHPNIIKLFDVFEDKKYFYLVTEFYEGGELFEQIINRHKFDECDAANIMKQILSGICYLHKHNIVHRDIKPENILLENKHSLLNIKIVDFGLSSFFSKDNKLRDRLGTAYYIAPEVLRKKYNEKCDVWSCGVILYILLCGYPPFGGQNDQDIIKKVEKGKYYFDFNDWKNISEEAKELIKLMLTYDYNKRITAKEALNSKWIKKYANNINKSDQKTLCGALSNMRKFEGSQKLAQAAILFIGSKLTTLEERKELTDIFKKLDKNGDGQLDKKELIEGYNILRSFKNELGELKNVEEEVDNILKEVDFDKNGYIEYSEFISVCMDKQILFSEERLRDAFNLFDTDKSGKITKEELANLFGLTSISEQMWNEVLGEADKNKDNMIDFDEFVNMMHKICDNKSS

[6] = biological target: Plasmodium falciparum protein kinase 6 (PK6, PF3D7_1337100) (UniProt Q8IDW1); assay: PfPK6 kinase inhibitors, biochemical, TCAMS library (AID 1159586); conditions: recombinant PfPK6, Kinase-Glo ATP depletion luminescence
Sequence of Plasmodium falciparum protein kinase 6 (PK6, PF3D7_1337100) (Q8IDW1 1-305): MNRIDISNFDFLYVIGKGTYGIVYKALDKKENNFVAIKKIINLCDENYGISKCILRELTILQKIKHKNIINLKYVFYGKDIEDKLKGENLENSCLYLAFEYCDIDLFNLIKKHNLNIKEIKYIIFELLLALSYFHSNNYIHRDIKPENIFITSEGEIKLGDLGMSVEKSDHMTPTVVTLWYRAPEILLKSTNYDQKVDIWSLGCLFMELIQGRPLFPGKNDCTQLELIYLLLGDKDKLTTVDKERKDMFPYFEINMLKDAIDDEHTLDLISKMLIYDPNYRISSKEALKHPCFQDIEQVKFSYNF

[7] = biological target: Protein kinase 7 (PK7), Plasmodium falciparum 3D7 (PF3D7_0213400) (UniProt Q7YTF7); assay: inhibition of Plasmodium PK7 catalytic activity – biochemical, TCAMS antimalarial set, Kinase-Glo luminescence (AID 1159587); conditions: recombinant PfPK7, Kinase-Glo ATP depletion luminescence
Sequence of Protein kinase 7 (PK7), Plasmodium falciparum 3D7 (PF3D7_0213400) (Q7YTF7 1-343): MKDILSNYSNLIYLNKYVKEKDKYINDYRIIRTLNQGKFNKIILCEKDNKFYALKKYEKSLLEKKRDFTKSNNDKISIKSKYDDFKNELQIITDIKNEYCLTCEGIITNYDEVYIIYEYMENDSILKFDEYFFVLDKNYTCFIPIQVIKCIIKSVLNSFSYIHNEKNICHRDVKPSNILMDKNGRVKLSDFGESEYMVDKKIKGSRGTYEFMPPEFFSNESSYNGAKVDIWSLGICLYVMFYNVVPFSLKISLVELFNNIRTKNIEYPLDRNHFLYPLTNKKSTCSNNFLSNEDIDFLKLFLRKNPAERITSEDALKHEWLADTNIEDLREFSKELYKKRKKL

[8] = biological target: Calcium-dependent protein kinase 4 (Plasmodium falciparum (isolate 3D7)) (UniProt Q8IBS5); assay: PfCDPK4 kinase inhibitors, biochemical, TCAMS library (AID 1159588; cut-off not given, nearly all actives have IC50 up to about 0.91 µM); conditions: recombinant PfCDPK4, Kinase-Glo ATP depletion luminescence
Sequence of Calcium-dependent protein kinase 4 (Plasmodium falciparum (isolate 3D7)) (Q8IBS5 whole entry, looked up): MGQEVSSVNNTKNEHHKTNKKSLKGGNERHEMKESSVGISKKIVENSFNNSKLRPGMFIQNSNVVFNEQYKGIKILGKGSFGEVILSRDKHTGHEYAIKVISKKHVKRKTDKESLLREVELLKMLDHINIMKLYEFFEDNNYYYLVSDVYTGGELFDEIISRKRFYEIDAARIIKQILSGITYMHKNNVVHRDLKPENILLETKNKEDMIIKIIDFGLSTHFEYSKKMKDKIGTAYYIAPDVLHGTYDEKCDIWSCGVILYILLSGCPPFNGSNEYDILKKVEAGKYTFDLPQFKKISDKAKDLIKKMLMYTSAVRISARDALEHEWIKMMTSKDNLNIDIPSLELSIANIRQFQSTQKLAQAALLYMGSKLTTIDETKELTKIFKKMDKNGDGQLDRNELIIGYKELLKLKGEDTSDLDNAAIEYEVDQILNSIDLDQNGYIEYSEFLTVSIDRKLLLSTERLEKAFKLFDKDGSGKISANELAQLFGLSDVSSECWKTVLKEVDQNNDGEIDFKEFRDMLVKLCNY

Compound | growth inhibition [1] | inhibition [2] | inhibition [3] | growth inhibition [4] | outcome [5] | outcome [6] | outcome [7] | outcome [8]
COc1cccc(CNC[C@@H](O)[C@H](Cc2ccccc2)NC(=O)c2cc(NC(C)C)cc(N3CCCCS3(=O)=O)c2)c1 | 97% (active) | 1% | 1% | 89% (active) | inactive | inactive | inactive | inactive
Cc1cccc(-c2nn(-c3ccccc3)c3[nH]c(=O)c(CNC4CCCC4)cc23)c1 | 97% (active) | 18% | -2% | 98% (active) | inactive | inactive | inactive | inactive
CCOc1ccc(C(=O)Nc2nonc2-c2ccc(OC)c(OC)c2)cc1 | 42% | 7% | 5% | 95% (active) | inactive | inactive | inactive | inactive
O=C(NCCCCCN1CCC(c2c[nH]c3ccccc23)CC1)c1ccc(-c2cccnc2)cc1 | 10% | 29% | 1% | 89% (active) | inactive | inactive | inactive | inactive
CN1CC[C@@H](Oc2cc(Nc3nc(-c4ccc(C#N)cc4)cs3)ccc2Cl)C1 | 24% | 12% | -1% | 99% (active) | inactive | inactive | inactive | inactive
Cc1cc(N[C@@H](CC(C)C)C(=O)NC2CCCC2)nc(NCCc2ccc(F)cc2)n1 | 47% | 15% | -2% | 100% (active) | inactive | inactive | inactive | inactive
O=C(NCCCCN1CCC(c2ccc(C(F)(F)F)cc2C(F)(F)F)CC1)c1ccc(NC(=O)c2ccc(Cl)cc2)cc1 | 59% (active) | 4% | 7% | 99% (active) | inactive | inactive | inactive | inactive
Cc1cccc2[nH]c(-c3ccc(-c4ccc(CN5CCN(C6CCN(C)CC6)CC5)cc4)s3)nc12 | 101% (active) | 97% (active) | -4% | 101% (active) | inactive | inactive | inactive | inactive
COc1ccc(Nc2nccc(NCC(O)c3cccc(C(F)(F)F)c3)n2)cc1 (stereo not given) | 33% | 22% | -2% | 98% (active) | inactive | inactive | inactive | inactive
O=C(OCc1ccccn1)c1nc2ccccc2[nH]1 | 97% (active) | 63% (active) | -2% | 92% (active) | inactive | inactive | inactive | inactive
O=C(Nc1cc(Cl)cc(Cl)c1)N[C@H]1CCN(CCCCCNC(=O)[C@@H]2C[C@H]2c2ccc(Cl)c(Cl)c2)C1 | -3% | 49% | 3% | 99% (active) | inactive | inactive | inactive | inactive
COc1ccccc1NC(=O)Nc1cccc(-c2ccc(-c3nc4ccc(C(F)(F)F)cc4[nH]3)cc2)c1 | 76% (active) | 28% | 5% | 100% (active) | inactive | inactive | inactive | inactive
COc1ccc(S(=O)(=O)Nc2ccc(C(=O)NCc3ccc(C(F)(F)F)cc3)cc2)cc1N1CCN(CC2CC2)CC1 | 1% | 34% | 2% | 95% (active) | inactive | inactive | inactive | inactive
CCC(C(=O)Nc1cc(=O)[nH]c2nc(-c3ccco3)nn12)c1ccccc1 (stereo not given) | 68% (active) | 2% | -1% | 87% (active) | inactive | inactive | inactive | inactive
Cc1[nH]c(C)c(-c2ccc(C(F)(F)F)cc2)c(=O)c1Br | 96% (active) | -5% | -8% | 98% (active) | inactive | inactive | inactive | inactive
OC(CN1CCN(C2CCCCC2)CC1)Cn1c2ccccc2c2cc(Br)ccc21 (stereo not given) | 89% (active) | 14% | -2% | 97% (active) | inactive | inactive | inactive | inactive
Nc1ccnc(N2CCC(CCOc3cc(C(F)(F)F)nc4c(C(F)(F)F)cccc34)CC2)c1 | 17% | 35% | -1% | 98% (active) | inactive | inactive | inactive | inactive
O=C(Nc1cccc(CN2CCCN(Cc3ncc[nH]3)CC2)c1)c1ccc2ccccc2c1 | 2% | 13% | -1% | 100% (active) | inactive | inactive | inactive | inactive
CC(C)(C)c1ccc(NC(=O)c2ccc(CN3CCCN(Cc4ccsc4)CC3)cc2)cc1 | -1% | 50% (active) | -7% | 96% (active) | inactive | inactive | inactive | inactive
Cc1cc(N2CCCC2)nc(Nc2ccc(NC(=O)C(C)Oc3ccccc3)cc2)n1 (stereo not given) | 58% (active) | 42% | -1% | 101% (active) | inactive | inactive | inactive | inactive

Compound | growth inhibition [1] | inhibition [2] | inhibition [3] | growth inhibition [4] | outcome [5] | outcome [6] | outcome [7] | outcome [8]
NC(N)=NN=CC(=O)Nc1ccc(Br)cc1 | 1% | 5% | 0% | 100% (active) | inactive | inactive | inactive | inactive
CN1CCCN(Cc2cccc(-c3ccc(NS(=O)(=O)c4cccc5cccnc45)cc3)c2)CC1 | 87% (active) | 44% | 2% | 100% (active) | inactive | inactive | inactive | inactive
CCc1ccc(NC(=O)c2ccc(CN3CCCN(Cc4cccs4)CC3)cc2)cc1 | -1% | 57% (active) | 0% | 87% (active) | inactive | inactive | inactive | inactive
COc1ccc(-c2nc3nc4ccccc4cc3[nH]2)c(OCC(O)CNC(C)C)c1 (stereo not given) | 96% (active) | 19% | -1% | 98% (active) | inactive | inactive | inactive | inactive
CCCCn1c(-c2ccco2)nc2c(c(=O)c3ccccc3n2C)c1=O | 64% (active) | 11% | -2% | 87% (active) | inactive | inactive | inactive | inactive
COc1cc(Nc2nccc(Nc3ccc4c(C)[nH]nc4c3)n2)cc2ccccc12 | 82% (active) | 13% | 5% | 102% (active) | inactive | inactive | inactive | inactive
CN1CCN(c2ccc3nccc(CCN4CCC(NCc5ccc6c(n5)NC(=O)CO6)CC4)c3n2)CC1 | 3% | 9% | -1% | 97% (active) | inactive | inactive | inactive | inactive
COc1ccccc1C1CCN(Cc2csc(NC(=O)c3ccc(-c4ccc(C(F)(F)F)cc4)cc3)n2)CC1 | 23% | 62% (active) | -2% | 85% (active) | inactive | inactive | inactive | inactive
N#Cc1cccc(NC(=O)c2ccc(S(=O)(=O)NCC3CCCN3CC3CCCCC3)cc2)c1 (stereo not given) | 18% | 25% | 4% | 88% (active) | inactive | inactive | inactive | inactive
CC(=O)Nc1ccc(CN(Cc2ccc(F)cc2)Cc2ccc3c(c2)OCO3)cc1 | 87% (active) | 3% | 6% | 91% (active) | inactive | inactive | inactive | inactive
O=C(/C=C/c1ccc(C(F)(F)F)cc1)NCCCCCN1CCCN(C(=O)Nc2ccc(Cl)c(C(F)(F)F)c2)CC1 | 31% | 64% (active) | 4% | 99% (active) | inactive | inactive | inactive | inactive
O=C(Nc1nc2cc(S(=O)(=O)NCc3ccc(Cl)c(Cl)c3)ccc2n1CCCN1CCCC1)c1ccc(Cl)cc1 | 16% | 57% (active) | -1% | 89% (active) | inactive | inactive | inactive | inactive
C=CCn1cc(C2CCN(CCCCNC(=O)c3sc(-c4ccc(C(F)(F)F)cc4)nc3CO)CC2)c2cc(OC)ccc21 | 4% | 40% | 4% | 91% (active) | inactive | inactive | inactive | inactive
C[C@@H](C(N)=O)N1CCCCC1c1ccc(OCc2cccc(F)c2)cc1 (stereo not given in full) | 96% (active) | 79% (active) | 9% | 84% (active) | inactive | inactive | inactive | inactive
Cc1cccc(C)c1CNc1ccnc2cc(Br)ccc12 | 99% (active) | 24% | -3% | 95% (active) | inactive | inactive | inactive | inactive
O=C(CCc1nc2c(cnn2-c2ccccc2)c(=O)[nH]1)NC1CCSc2ccccc21 (stereo not given) | 52% (active) | 10% | -2% | 95% (active) | inactive | inactive | inactive | inactive
Cc1cc(C)c(C(=O)Nc2ccc3nc(C)cc(N)c3c2)c(C)c1 | 14% | 12% | 4% | 84% (active) | inactive | inactive | inactive | inactive
CC[C@H](C)CNC(=O)c1cncc(-c2ccc(CNC3Cc4ccccc4C3)cc2)c1 | 95% (active) | 14% | 3% | 101% (active) | inactive | inactive | inactive | inactive
CCN(CCCN1CCCCC1)c1cc(C)nc(Nc2cccc(C(F)(F)F)c2)n1 | 88% (active) | 25% | 5% | 102% (active) | inactive | inactive | inactive | inactive
c1cc(CN2CCc3ccccc3CC2)cc(-c2c[nH]c3nc(NC4CCCC4)ncc23)c1 | 49% | 31% | -3% | 99% (active) | inactive | inactive | inactive | inactive
